# In the supplement of paper PMC8728848:
# The sample as a whole holds a higher share of the strongest signals than the screen did.
# Key:
# Assay in all cases: glycan array binding signal (z-score within array); higher = stronger binding
# Conditions in all cases: glycan notation: IUPAC condensed, linker removed
# Fuc(a1-2)Gal(b1-3)GalNAc = target: Fuc(a1-2)Gal(b1-3)GalNAc
# Method in brief: (§1)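 Glycan array data came from 3228 arrays in the Consortium for Functional Glycomics database, and only arrays with an available protein sequence were kept. Glycan names were put into IUPAC-condensed notation, and columns mapping to the same glycan were averaged. The binding signal is a within-array Z-score, averaged across arrays of one protein sequence run at different concentrations or buffers and across linkers. A negative Z-score can be read as non-binding.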
# Fuc(a1-2)Gal(b1-3)GlcNAc = target: Fuc(a1-2)Gal(b1-3)GlcNAc
# Method in brief: as §1
# [1] = target: Fuc(a1-2)Gal(b1-3)GlcNAc(b1-2)Man(a1-3)[Fuc(a1-2)Gal(b1-3)GlcNAc(b1-2)Man(a1-6)]Man(b1-4)GlcNAc(b1-4)GlcNAc
# Method in brief: as §1
# [2] = target: Fuc(a1-2)Gal(b1-3)GlcNAc(b1-3)GalNAc
# Method in brief: as §1
# [3] = target: Fuc(a1-2)Gal(b1-3)GlcNAc(b1-3)[Neu5Ac(a2-6)Gal(b1-4)GlcNAc(b1-6)]Gal(b1-4)Glc
# Method in brief: as §1
# [4] = target: Fuc(a1-2)Gal(b1-4)GlcNAc(b1-2)Man
# Method in brief: as §1
# [5] = target: Fuc(a1-2)Gal(b1-4)GlcNAc6S
# Method in brief: as §1
# Fuc(a1-2)Gal6S(b1-4)Glc = target: Fuc(a1-2)Gal6S(b1-4)Glc
# Method in brief: as §1
# [6] = target: Fuc(a1-2)[Gal(a1-3)]Gal(b1-4)GlcNAc(b1-2)Man(a1-3)[Fuc(a1-2)[Gal(a1-3)]Gal(b1-4)GlcNAc(b1-2)Man(a1-6)]Man(b1-4)GlcNAc(b1-4)[Fuc(a1-6)]GlcNAc
# Method in brief: as §1
# [7] = target: Fuc(a1-2)[GalNAc(a1-3)]Gal(b1-3)GlcNAc(b1-2)Man(a1-3)[Fuc(a1-2)[GalNAc(a1-3)]Gal(b1-3)GlcNAc(b1-2)Man(a1-6)]Man(b1-4)GlcNAc(b1-4)[Fuc(a1-6)]GlcNAc
# Method in brief: as §1
# [8] = target: Fuc(a1-2)[GalNAc(a1-3)]Gal(b1-3)GlcNAc(b1-6)GalNAc
# Method in brief: as §1
# [9] = target: Gal(a1-3)Gal(b1-4)GlcNAc(b1-3)GalNAc
# Method in brief: as §1
# [10] = target: Gal(b1-3)GlcNAc(b1-6)[Gal(b1-3)]GalNAc
# Method in brief: as §1
# [11] = target: Gal(b1-3)[Fuc(a1-4)]GlcNAc
# Method in brief: as §1
# [12] = target: Gal(b1-4)GlcNAc(b1-2)Man(a1-3)[Gal(b1-4)GlcNAc(b1-2)Man(a1-6)][Gal(b1-4)GlcNAc(b1-4)]Man(b1-4)GlcNAc(b1-4)[Fuc(a1-6)]GlcNAc
# Method in brief: as §1
# [13] = target: Gal(b1-4)GlcNAc(b1-2)Man(a1-6)Man(b1-4)GlcNAc(b1-4)GlcNAc
# Method in brief: as §1
# Gal3S(b1-3)GalNAc = target: Gal3S(b1-3)GalNAc
# Method in brief: as §1
# [14] = target: Gal3S(b1-3)[Fuc(a1-4)]GlcNAc
# Method in brief: as §1
# Gal6S(b1-4)Glc = target: Gal6S(b1-4)Glc
# Method in brief: as §1
# [15] = target: GalNAc(b1-4)GlcNAc(b1-2)Man
# Method in brief: as §1
# GalNAc(b1-6)GalNAc = target: GalNAc(b1-6)GalNAc
# Method in brief: as §1
# [16] = target: GalNAc3S(b1-4)[Fuc(a1-3)]GlcNAc
# Method in brief: as §1
# GalNAc6S(b1-4)GlcNAc = target: GalNAc6S(b1-4)GlcNAc
# Method in brief: as §1
# [17] = target: GlcNAc(a1-3)Gal(b1-4)GlcNAc
# Method in brief: as §1
# [18] = target: GlcNAc(a1-4)Gal(b1-3)GlcNAc
# Method in brief: as §1
# [19] = target: GlcNAc(a1-4)Gal(b1-4)GlcNAc(b1-3)Gal(b1-4)GlcNAc(b1-3)Gal(b1-4)GlcNAc
# Method in brief: as §1
# [20] = target: GlcNAc(b1-2)Man(a1-3)[GlcNAc(b1-2)Man(a1-6)]Man(b1-4)GlcNAc(b1-4)[Fuc(a1-6)]GlcNAc
# Method in brief: as §1
# [21] = target: GlcNAc(b1-2)Man(a1-3)[GlcNAc(b1-4)][GlcNAc(b1-2)Man(a1-6)]Man(b1-4)GlcNAc(b1-4)GlcNAc
# Method in brief: as §1
# [22] = target: GlcNAc(b1-2)Man(a1-3)[GlcNAc(b1-4)][GlcNAc(b1-2)Man(a1-6)]Man(b1-4)GlcNAc(b1-4)[Fuc(a1-6)]GlcNAc
# Method in brief: as §1
# [23] = target: GlcNAc(b1-4)GlcNAc(b1-4)GlcNAc
# Method in brief: as §1
# [24] = target: GlcNAc(b1-4)GlcNAc(b1-4)GlcNAc(b1-4)GlcNAc(b1-4)GlcNAc(b1-4)GlcNAc
# Method in brief: as §1
# [25] = target: Man(a1-2)Man(a1-3)[Man(a1-6)]Man(a1-6)[Man(a1-2)Man(a1-3)]Man(b1-4)GlcNAc(b1-4)GlcNAc
# Method in brief: as §1
# [26] = target: Man(a1-2)Man(a1-6)[Man(a1-3)]Man(a1-6)[Man(a1-2)Man(a1-2)Man(a1-3)]Man
# Method in brief: as §1
# MurNAc(b1-4)GlcNAc = target: MurNAc(b1-4)GlcNAc
# Method in brief: as §1
# Neu5Ac(a2-6)Gal = target: Neu5Ac(a2-6)Gal
# Method in brief: as §1
# [27] = target: Neu5Ac(a2-6)Gal(b1-4)GlcNAc(b1-2)Man(a1-3)[GlcNAc(b1-2)Man(a1-6)]Man(b1-4)GlcNAc(b1-4)GlcNAc
# Method in brief: as §1
# [28] = target: Neu5Ac(a2-6)Gal(b1-4)GlcNAc(b1-3)Gal(b1-4)GlcNAc(b1-3)[Neu5Ac(a2-6)Gal(b1-4)GlcNAc(b1-3)Gal(b1-4)GlcNAc(b1-6)]GalNAc
# Method in brief: as §1
# [29] = target: Neu5Ac(a2-6)GalNAc(b1-4)GlcNAc
# Method in brief: as §1
# [30] = target: Neu5Ac(a2-6)GlcNAc(b1-4)GlcNAc(b1-4)GlcNAc
# Method in brief: as §1
# [31] = target: Neu5Gc(a2-3)Gal(b1-4)GlcNAc
# Method in brief: as §1
binder,measurement,setting,value
NKR-PIC (Mus musculus) (protein) GTGQKPSREKCCVFIQENLNKTTDCSVNLECPQDWLLHRDKCFHVSQVSNTWEEGQADCGRKGATLLLIQDQEELRFLLDSIKEKYNSFWIGLRFTLPDMNWKWINGTTFNSDVLKITGVTENGSCASILGDKVTPESCASDNRWICQKELNHETPSNDSGT,glycan array binding signal (z-score),Fuc(a1-2)Gal(b1-3)GalNAc,-0.288
same,glycan array binding signal (z-score),Fuc(a1-2)Gal(b1-3)GlcNAc,-0.281
same,glycan array binding signal (z-score),[1],-0.138
same,glycan array binding signal (z-score),[2],-0.371
same,glycan array binding signal (z-score),[3],-0.362
same,glycan array binding signal (z-score),[4],-0.316
same,glycan array binding signal (z-score),[5],-0.32
same,glycan array binding signal (z-score),Fuc(a1-2)Gal6S(b1-4)Glc,-0.317
same,glycan array binding signal (z-score),[6],-0.335
same,glycan array binding signal (z-score),[7],-0.375
same,glycan array binding signal (z-score),[8],-0.363
same,glycan array binding signal (z-score),[9],-0.361
same,glycan array binding signal (z-score),[10],-0.308
same,glycan array binding signal (z-score),[11],-0.262
same,glycan array binding signal (z-score),[12],-0.225
same,glycan array binding signal (z-score),[13],-0.334
same,glycan array binding signal (z-score),Gal3S(b1-3)GalNAc,-0.25
same,glycan array binding signal (z-score),[14],-0.318
same,glycan array binding signal (z-score),Gal6S(b1-4)Glc,-0.305
same,glycan array binding signal (z-score),[15],5.67
same,glycan array binding signal (z-score),GalNAc(b1-6)GalNAc,0.458
same,glycan array binding signal (z-score),[16],-0.38
same,glycan array binding signal (z-score),GalNAc6S(b1-4)GlcNAc,4.94
same,glycan array binding signal (z-score),[17],3.83
same,glycan array binding signal (z-score),[18],1.3
same,glycan array binding signal (z-score),[19],4.1
same,glycan array binding signal (z-score),[20],-0.287
same,glycan array binding signal (z-score),[21],3.99
same,glycan array binding signal (z-score),[22],3.73
same,glycan array binding signal (z-score),[23],4.83
same,glycan array binding signal (z-score),[24],4.62
same,glycan array binding signal (z-score),[25],-0.325
same,glycan array binding signal (z-score),[26],-0.367
same,glycan array binding signal (z-score),MurNAc(b1-4)GlcNAc,4.79
same,glycan array binding signal (z-score),Neu5Ac(a2-6)Gal,-0.258
same,glycan array binding signal (z-score),[27],-0.338
same,glycan array binding signal (z-score),[28],-0.332
same,glycan array binding signal (z-score),[29],4.03
same,glycan array binding signal (z-score),[30],5.02
same,glycan array binding signal (z-score),[31],-0.264
